“And” between values parts separate entries of the source, which are not always exact repeats. Equal entries are not always repeated. Inconclusive results are not listed. The source made the active and inactive calls. Unless noted, calls come from the whole dose curve; as a rule, active = well fitted curve in the direction sought with a large enough effect; inconclusive = small, poorly fitted or top-dose-only effect, or another doubt; inactive = no such curve, though single readings can be large; an effect the other way counts as inactive or inconclusive.
Assays:
[1] = Cell Viability - BJ (AID 421; calls by dose curve;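 note: potency is the fitted concentration of half-maximal effect; cells exposed to compound for 40 hours at 37 °C before readout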); conditions: BJ fibroblast viability, qHTS
Method in brief: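 Luminescent ATP signal (CellTiter-Glo, 20 min at room temperature) served as the read-out of viable BJ cells after 40 hours of compound treatment. Responses were scaled between DMSO and 100 uM tamoxifen, and AC50 values were obtained by Hill modeling.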

[2] = Cell Viability - Jurkat (AID 426;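 active = dose-dependent loss of cell ATP signal giving a full or clear fitted curve, ranked by lower potency value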; note: potency is the fitted concentration of half-maximal effect); conditions: qHTS
Method in brief: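 Jurkat (clone E6-1, human T-cell leukemia) cells, 5000/well in complete medium, were exposed to compound for 40 hr at 37 °C. Viability was read as intracellular ATP by CellTiter-Glo luminescence; AC50 came from Hill fits of concentration-response data.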

[3] = Cell Viability - Hek293 (AID 427;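 active = compounds whose dose-response curve shows a full or clear partial loss of cell viability, called from curve shape rather than a numeric limit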;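 note: potency is the fitted concentration of half-maximal effect; cells exposed to compound for 40 hours at 37 °C before reading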); conditions: qHTS
Method in brief: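 Luminescent ATP read-out (CellTiter-Glo, 20 min RT) after 40 hr compound exposure at 37 °C in complete medium. Signal normalized to DMSO (basal) and 100 uM tamoxifen (100% inhibition); concentration-response fitted with the standard Hill equation to give AC50.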

[4] = Cell Viability - MRC5 (AID 434; calls by dose curve;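 note: potency is the fitted concentration of half-maximal effect; potency reflects cytotoxicity seen as loss of intracellular ATP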); conditions: MRC5 lung fibroblast viability, qHTS
Method in brief: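 MRC5 normal human lung fibroblasts (1500/well) were treated with compounds for 40 hr at 37 °C in complete medium, and viable cells were measured as intracellular ATP by CellTiter-Glo luminescence. AC50 came from Hill fits, normalized to DMSO and 100 uM tamoxifen.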

[5] = Cell Viability - SK-N-SH (AID 435; calls by dose curve;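 note: potency is the fitted concentration of half-maximal effect; compound exposure lasted 40 h at 37 °C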); conditions: SK-N-SH neuroblastoma cell viability qHTS
Method in brief: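 SK-N-SH neuroblastoma cells (1500/well) treated 40 h at 37 °C in complete medium; viability read as cellular ATP by CellTiter-Glo luminescence. Normalized to DMSO and 100 uM tamoxifen; AC50 from Hill fits of qHTS concentration-response.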

[6] = target: Mitogen-activated protein kinase 10 (Mus musculus) (UniProt Q61831); experiment: JNK3 AlphaScreen Assay (AID 530; active = well fitted curve in either direction with a large enough effect, not every such curve was filed as active;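 note: kinase came from lysate of stimulated human HepG2 cells; signal reports phosphorylation of biotinylated GST-cJun 1-79 at Ser73 with 10 µM ATP; % is set by controls: 0 for no effect and ±100 for the full control effect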); conditions: JNK3 lysate, c-Jun phosphorylation; series mostly up to 57.1 µM
Method in brief: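 JNK3 came from HepG2 lysates pre-activated with IL-1beta and TNF-alpha and phosphorylated biotinylated GST-cJun (1-79) at 10 uM ATP, pH 7.6, room temperature. Compounds were titrated. AlphaScreen signal used anti-phospho-cJun (Ser73) antibody.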

[7] = Cell Viability - H-4-II-E (AID 543); conditions: H-4-II-E rat hepatoma viability; series mostly up to 92.2 µM; note: % is set by controls: 0 for no effect and ±100 for the full control effect; nearly all actives have a fitted effect of over 35% in size
Method in brief: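 Rat hepatoma H-4-II-E cells (1500/well) were plated, incubated 5 hr at 37 °C, then exposed to compounds for 40 hr at 37 °C. Cellular ATP was read by CellTiter-Glo luminescence; AC50 came from Hill-equation fits of concentration-response data.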

[8] = Cell Viability - SH-SY5Y (AID 544); conditions: SH-SY5Y neuroblastoma cell viability; series mostly up to 92.2 µM; note: nearly all actives have a fitted effect of over 55% in size
Method in brief: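 Human neuroblastoma SH-SY5Y cells (1500/well) in complete medium were exposed to compounds for 40 hr at 37 °C; intracellular ATP was then quantified by CellTiter-Glo luminescence after 20 min at room temperature. AC50 came from Hill-equation concentration-response fits.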

[9] = Cell Viability - Mesenchymal (AID 546); conditions: mesenchymal cells viability, qHTS; activity change, negative = cytotoxicity: at 91.7 µM (top of the series);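 note: cells exposed to compound for 40 hours before reading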
Method in brief: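 Normal human renal glomerulus-derived kidney mesenchymal cells, 1000 per well in complete medium, were treated with compounds for 40 hr at 37 °C. Viability was read as intracellular ATP by CellTiter-Glo luminescence; AC50 values came from Hill-equation fits of qHTS concentration-response data.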

[10] = Cellular Toxicity (caspase-3) HUV-EC-C (AID 656); conditions: HUV-EC-C cells, caspase-3 activation (apoptosis), vehicle = 0, 100 µM tamoxifen = 100%; series mostly up to 92.2 µM
Method in brief: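 HUV-EC-C cells (1000/well) in complete medium, compound-treated 16 h at 37 °C; caspase-3/7 activity read by Caspase-Glo 3/7 luminescence. Normalized to DMSO (basal) and 100 uM tamoxifen (100%); AC50 from Hill-equation concentration-response fits.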

[11] = Cellular Toxicity (caspase-3) MRC-5 (AID 659); conditions: MRC-5 cells, luminescence, normalized: DMSO 0%, 10 µM staurosporine 100%; series mostly up to 91.7 µM
Method in brief: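 Luminescence from caspase-cleaved aminoluciferin substrate (Caspase-Glo 3/7, 1 hr RT) reports caspase 3/7 activity in MRC-5 lung fibroblasts after 16 hr compound exposure. Normalized to DMSO basal and 10 uM staurosporine as 100%; AC50 from Hill fits.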

[12] = Cellular Toxicity (caspase-3) Mesangial (AID 660); conditions: mesangial cells, normalized: DMSO 0%, 100 µM tamoxifen 100%; series mostly up to 91.7 µM;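 note: cells exposed to compound for 16 h before the caspase read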
Method in brief: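 Human renal glomerular mesangial cells (1000/well) were treated with compounds for 16 h at 37 °C in complete medium, then caspase 3/7 activity was read by Caspase-Glo luminescence. Data were normalized to DMSO and 100 uM tamoxifen; AC50 from Hill fits.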

[13] = Cellular Toxicity (caspase-3) Hek293 (AID 664); conditions: HEK293 caspase-3 activation, DMSO = 0%, 100 µM tamoxifen = 100%; series mostly up to 92.2 µM;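 note: cells exposed to compound for 16 h at 37 °C before readout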
Method in brief: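 HEK293 cells were exposed to compounds in complete medium for 16 hr at 37 °C, then caspase-3/7 activity was read by Caspase-Glo 3/7 luminescence after 20 min at room temperature. Data normalized to DMSO and 100 uM tamoxifen; AC50 from Hill fits.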

[14] = Cellular Toxicity (caspase-3) N2a (AID 665); conditions: N2a cells, luminescence, normalized: DMSO 0%, 10 µM staurosporine 100%; series mostly up to 92.2 µM;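 note: compound exposure lasted 16 h at 37 °C before readout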
Method in brief: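 Mouse N2a neuroblastoma cells (1500/well) were treated with compounds for 16 h at 37 °C, then caspase-3/7 activity was read by Caspase-Glo luminescence after 1 h at room temperature. Data were normalized to DMSO and 10 uM staurosporine; AC50 from Hill fits.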

[15] = Cellular Toxicity (caspase-3) NIH 3T3 (AID 666); conditions: NIH 3T3 caspase-3 activation, apoptosis/toxicity, 0% DMSO, 100% is 100 µM tamoxifen; series mostly up to 92.2 µM;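 note: caspase signal read after 16 h compound exposure; 0% = DMSO basal and 100% = 100 µM tamoxifen stimulation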
Method in brief: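 Mouse NIH 3T3 fibroblasts (1000 cells/well) were treated with compound for 16 hr at 37°C in complete medium; caspase-3/7 activity was read by Caspase-Glo luminescence. Normalized to DMSO and 100 uM tamoxifen; AC50 from Hill fits.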

[16] = Cellular Toxicity (caspase-3) Renal Proximal Tubule (AID 667); conditions: renal proximal tubule cells, primary cells freshly taken from rat, solvent-only wells 0%, staurosporine 100%; series mostly up to 91.7 µM;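 note: cells exposed to compound for 16 hours at 37 °C before detection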
Method in brief: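 Freshly isolated primary rat kidney proximal tubule cells, 1000/well, treated 16 hr at 37 °C, then Caspase-Glo 3/7 luminescence after 1 hr. Normalized to DMSO and 10 uM staurosporine; AC50 from Hill fit.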

[17] = Cell Viability - LYMP1-002 - Assay at 16 hr (AID 948); conditions: LYMP1-002 lymphoblastoid cell viability; series mostly up to 92.2 µM;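 note: 0% = DMSO alone and full effect = 92 µM tetraoctylammonium bromide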
Method in brief: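 LYMP1-002 human lymphoblastoid cells, 2500/well, were treated with compounds for 16 hr at 37 C in complete medium. Viability was read as intracellular ATP by CellTiter-Glo luminescence, and AC50 was derived from a Hill fit to concentration-response data.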

[18] = qHTS Assay for Identification of Small Molecule Inducers of Hypoxia Response (AID 2120; active = well fitted curve in the direction sought with a large enough effect in the signal ratio, with a control signal flat, not every such curve was filed as active; the % refers to the signal ratio; note: 0% is about no effect); conditions: hypoxia response reporter cells, beta-lactamase ratio readout; series mostly up to 104 µM
Method in brief: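 HRE-beta-lactamase reporter in CellSensor HRE-bla ME-180 cells, 2500 cells/well in Opti-MEM with 0.5% dialyzed FBS; compounds tested as titration series, 17 h at 37 degrees C. CCF4 substrate 2.5 h at room temperature; AC50 from 460/530 nm ratio.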

[19] = target: Peroxisome proliferator-activated receptor alpha (Homo sapiens) (UniProt Q07869); experiment: qHTS assay for small molecule agonists of the peroxisome proliferator-activated receptor alpha (PPARalpha) signaling pathway (AID 651778); conditions: PathHunter PPARalpha complementation, chemiluminescence, 6 h; max response: hits give high values; note: % of control where 0% means no effect
Method in brief: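 Cells plated at 2,000/well and held overnight at 37 C, 5% CO2, then compound added by pin tool for 6 hr; after PathHunter detection reagent and 60 min at room temperature, chemiluminescence from enzyme complementation was read.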

[20] = qHTS assay for small molecule agonists of the antioxidant response element (ARE) signaling pathway measured by Nrf2-dependant transcriptional activity - cell viability counter screen (AID 720653; active = well fitted curve in the direction sought with a large enough effect in the repeat runs; an effect the other way counts as inactive or inconclusive; note: % is set by controls: 0 for no effect and ±100 for the full control effect); conditions: ARE-bla HepG2 viability, CellTiter-Glo ATP luminescence, 16 h; max response: hits give low values
Method in brief: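 ARE-bla HepG2 cells (2,000/well) rested 5 hrs at 37C/5% CO2, then exposed to compounds in DMSO for 16 hrs. Viability was read in the same wells as intracellular ATP by luminescence, 30 min at room temperature after reagent addition.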

Peroxisome proliferator-activated receptor alpha (Homo sapiens), sequence (Q07869 whole entry, looked up): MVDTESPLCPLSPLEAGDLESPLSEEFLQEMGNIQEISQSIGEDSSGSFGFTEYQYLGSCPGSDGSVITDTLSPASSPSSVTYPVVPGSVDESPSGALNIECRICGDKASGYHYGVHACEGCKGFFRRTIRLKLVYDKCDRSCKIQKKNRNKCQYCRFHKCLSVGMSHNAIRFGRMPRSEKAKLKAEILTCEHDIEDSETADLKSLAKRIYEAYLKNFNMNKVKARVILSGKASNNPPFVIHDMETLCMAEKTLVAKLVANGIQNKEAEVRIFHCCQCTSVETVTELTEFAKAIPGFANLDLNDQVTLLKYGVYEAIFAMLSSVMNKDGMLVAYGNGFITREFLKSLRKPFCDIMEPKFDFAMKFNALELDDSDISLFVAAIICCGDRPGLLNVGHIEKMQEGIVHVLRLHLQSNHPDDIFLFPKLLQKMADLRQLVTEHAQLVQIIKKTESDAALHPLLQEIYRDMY

OCCNCCO
inactive: Potency [1] > 92 µM | Potency [2] > 92 µM | Potency [3] > 92 µM | Potency [4] > 92 µM | Potency [5] > 92 µM | Potency [6] | Potency [7] | Potency [8] | activity change, negative = cytotoxicity [9] 11.5% | outcome [10] | outcome [11] | outcome [12] | outcome [13] | outcome [14] | outcome [15] | outcome [16] | Potency [17] | outcome [18] | max response [19] 0.687% and 0.279% | max response [20] 2.63% and -10.1%

c1ccc2c(c1)[nH]c1ccccc12
inactive: Potency [1] > 92 µM | Potency [2] > 92 µM | Potency [3] > 92 µM | Potency [4] > 92 µM | Potency [5] > 92 µM | Potency [6] | Potency [7] | Potency [8] | activity change, negative = cytotoxicity [9] -7.62% | outcome [10] | outcome [11] | outcome [12] | outcome [13] | outcome [14] | outcome [15] | outcome [16] | Potency [17] | outcome [18] | max response [19] 5.12% and 0.259% | max response [20] -11% and -21.8%

CCO[Si](CCCN)(OCC)OCC
inactive: Potency [1] > 92 µM | Potency [2] > 92 µM | Potency [3] > 92 µM | Potency [4] > 92 µM | Potency [5] > 92 µM | Potency [6] | Potency [7] | Potency [8] | activity change, negative = cytotoxicity [9] -8.88% | outcome [10] | outcome [11] | outcome [12] | outcome [13] | outcome [14] | outcome [15] | outcome [16] | Potency [17] | outcome [18] | max response [19] -1.45% and -1.48% | max response [20] -1.9% and -14%

C1OCOCO1
inactive: Potency [1] > 92 µM | Potency [2] > 92 µM | Potency [3] > 92 µM | Potency [4] > 92 µM | Potency [5] > 92 µM | Potency [6] | Potency [7] | Potency [8] | activity change, negative = cytotoxicity [9] -5.36% | outcome [10] | outcome [11] | outcome [12] | outcome [13] | outcome [14] | outcome [15] | outcome [16] | Potency [17] | outcome [18] | max response [19] -0.344% | max response [20] -3.94%

c1ccc2c(c1)c1cccc3ccc4cccc2c4c31
inactive: Potency [1] > 92 µM | Potency [2] > 92 µM | Potency [3] > 92 µM | Potency [4] > 92 µM | Potency [5] > 92 µM | Potency [6] | Potency [7] | Potency [8] | activity change, negative = cytotoxicity [9] 2.17% | outcome [10] | outcome [11] | outcome [12] | outcome [13] | outcome [14] | outcome [15] | outcome [16] | Potency [17] | outcome [18] | max response [19] -2.3% and -3.04% | max response [20] -0.0817% and -5.96%
